D2 antagonist = HTS Assay for Allosteric Antagonists of the Human D2 Dopamine Receptor: Primary Screen for Antagonists; inhibition, % at 10 µM; actives 2% (n = 340,000); HEK293 TREx D2 cells, calcium flux, dopamine EC80; AID 485344, 2010; in the data active = inhibition above about 30%; inactive = below that, where a call was filed; also: 0% is about no effect
Target sequence (P14416 whole entry, looked up): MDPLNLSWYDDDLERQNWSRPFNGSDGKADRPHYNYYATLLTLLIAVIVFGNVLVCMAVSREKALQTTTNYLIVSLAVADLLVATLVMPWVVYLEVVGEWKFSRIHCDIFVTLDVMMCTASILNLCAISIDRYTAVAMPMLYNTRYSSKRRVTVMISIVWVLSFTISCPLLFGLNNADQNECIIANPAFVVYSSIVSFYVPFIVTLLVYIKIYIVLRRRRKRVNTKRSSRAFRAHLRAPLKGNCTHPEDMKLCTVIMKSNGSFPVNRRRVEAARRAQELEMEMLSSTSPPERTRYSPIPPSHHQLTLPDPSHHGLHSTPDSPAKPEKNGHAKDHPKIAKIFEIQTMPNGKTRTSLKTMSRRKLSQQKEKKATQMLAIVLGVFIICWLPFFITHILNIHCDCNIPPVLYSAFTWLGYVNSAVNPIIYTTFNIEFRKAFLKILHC
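Compounds are added to dye-loaded, induced HEK293 T-REx cells coupled to calcium release via D2; after a 3 min kinetic read an EC80 dopamine stimulus is given and fluorescence is recorded for 3 more min.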
D2 PAM-1 = HTS Assay for Positive Allosteric Modulators of the Human D2 Dopamine Receptor: Primary Screen for Potentiators; potentiation, % at 10 µM; actives 0.34% (n = 340,000); HEK293 T-REx D2, calcium flux, EC20 dopamine potentiation; D(2) dopamine receptor (Homo sapiens), P14416; AID 485347, 2010;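 active = potentiation over 3 SD above the plate norm, cut at about 30% in these data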; also: 0% is about no effect
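Primary screen. Calcium kinetics in induced HEK293 T-REx D2 cells: compound pre-addition 180 s, EC20 dopamine, 180 s more.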
D2 ag-1 = Beta-Arrestin HTS for Positive Allosteric Modulators of the Human D2 Dopamine Receptor: Agonists. actives 0.084% (n = 360,000). DiscoveRx PathHunter D2 beta-arrestin, luminescence, 90 min; 100% = 57 uM dopamine signal. activation, % (concentration not given with the values). D(2) dopamine receptor (Homo sapiens), P14416; in the data active = activation above about 40%; inconclusive = between about 15% and that limit
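DiscoveRx PathHunter D2 beta-arrestin cells (2,100/well) attached overnight, then compound-stimulated 90 min at 37 C in HBSS/10 mM HEPES/0.1% Tween-20 buffer; beta-galactosidase complementation read by luminescence after 1 h at ambient temperature. Dopamine 57 uM final (EC100) as control.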
D2 ag-2 = HTS Assay for Allosteric Agonists of the Human D2 Dopamine Receptor: Primary Screen for Agonists. D(2) dopamine receptor (Homo sapiens), P14416. HEK293 T-REx D2 cells, calcium flux agonist mode. activation, % at 2 µM. actives 0.53% (n = 340,000). AID 485358, 2010;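 active = activation over 3 SD above normal in the single-dose calcium agonist read, cut at about 30% in these data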; also: 0% is about no effect
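Agonism is scored from calcium flux in a force-coupled, inducible HEK293 cell line expressing D2, read kinetically for 180 s after compound addition against dopamine controls.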
D2 PAM-2 = Beta-Arrestin HTS for Positive Allosteric Modulators of the Human D2 Dopamine Receptor: Potentiators. AID 624464, 2012. DiscoveRx D2 beta-arrestin cells, luminescence, 90 min; 100% = 57 uM dopamine signal. D(2) dopamine receptor (Homo sapiens), P14416. potentiation, % (no concentration beside the values). actives 0.23% (n = 360,000); in the data active = potentiation above about 50%; inconclusive = mostly about 30% to 49%
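PathHunter D2 cells, attached overnight at 37 deg C, received compound in DMSO plus dopamine at EC20 (50 nM final) for 90 min at 37 deg C. Beta-arrestin recruitment was read as luminescence after 1 h with detection reagent at ambient temperature.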
D3 arrestin ag = qHTS of D3 Dopamine Receptor Agonist: D3 Dopamine Receptor B-arrestin Agonist Confirmatory Assay; shares compounds with D2 ag-2; DiscoveRx D3 beta-arrestin cells, luminescence, 90 min; Potency, µM (doses to about 76.9 µM), without a hit: at the top dose activation, actives largely listed as activators; actives 4% (n = 2,300);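 also: potency is read from the fitted curve at half-maximal effect; 100% = dopamine control response; nearly all actives have a fitted effect of over 70% in size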
D2 ag-3 = qHTS of D3 Dopamine Receptor Agonist: D2 Dopamine Receptor B-arrestin Agonist Counterscreen. shares compounds with D2 ag-2. DiscoveRx PathHunter D2 beta-arrestin, luminescence, 90 min; response scale: percent relative to full dopamine signal. Potency, µM (titrated, usually from 76.9 µM), inactives show top-dose activation, actives largely listed as activators. actives 5.9% (n = 2,300). AID 720507, 2013; also: potency is read from the fitted curve at half-maximal effect; % of control where 0% means no effect; nearly all actives have a fitted effect of over 70% in size
Active calls of the source: *. In the library only some 2.4% were active in any assay of this set; here they are far more common. Unless noted, calls follow the shape of the dose curve; as a rule, active = well fitted activation curve with a large enough effect; inconclusive = small, poorly fitted or top-dose-only effect; inactive = flat fitted curve, though single readings scatter.

What do the screens show for `COc1ccc(/C=N\NC(=O)CCN2CCN(c3ccccc3)CC2)cc1OC`?
D2 antagonist: 56*; D2 PAM-1: -30; D2 ag-1: 3; D2 ag-2: 75*; D2 PAM-2: -27; D3 arrestin ag: 15%; D2 ag-3: 21%

Results for CSc1nnc(C)c(=O)n1COC(=O)c1ccccc1 ?
D2 antagonist: -4; D2 PAM-1: 6; D2 ag-1: -1; D2 ag-2: 0; D2 PAM-2: 5

Results for COc1cccc(C(=O)N2CCN(c3ccccn3)CC2)c1 ?
D2 PAM-1: -18; D2 ag-1: inconclusive; D2 PAM-2: -4; D3 arrestin ag: inconclusive; D2 ag-3: 26%

What do the screens show for `O=C(c1cccs1)N1CCN(Cc2ccccc2)CC1`?
D2 antagonist: 64*; D2 PAM-1: -26; D2 ag-1: 41*; D2 ag-2: 75*; D2 PAM-2: 24; D3 arrestin ag: inconclusive; D2 ag-3: inconclusive

How did Cc1ccc(CCNC(=O)C2CCN(S(=O)(=O)c3c(C)nn(C)c3C)CC2)cc1 do in these assays?
D2 antagonist: -30; D2 PAM-1: -8; D2 ag-1: -1; D2 ag-2: 0; D2 PAM-2: -4

Results for CCC(=O)Oc1ccc(C(=O)Nc2ccc3c(c2)OCO3)cc1 ?
D2 antagonist: 17; D2 PAM-1: 2; D2 ag-1: 6; D2 ag-2: -1; D2 PAM-2: -6; D3 arrestin ag: 2%; D2 ag-3: 1%

What do the screens show for `CCOCCCn1c(=N)c(C(=O)NC2CCCC2)cc2c(=O)n3cccc(C)c3nc21`?
D2 PAM-1: -2; D2 ag-2: 0

How did COc1cccc(NC(=O)CN(C)C(=O)CCC(=O)c2cc(C)sc2C)c1 do in these assays?
D2 antagonist: -20; D2 PAM-1: 9; D2 ag-1: 2; D2 ag-2: -1; D2 PAM-2: -10; D3 arrestin ag: -4%; D2 ag-3: -2%

How did CC(NCC(O)COc1ccccc1)C1COc2ccccc2O1 (configuration not stated) do in these assays?
D2 antagonist: 64*; D2 PAM-1: -28; D2 ag-1: inconclusive; D2 ag-2: 65*; D2 PAM-2: -10; D3 arrestin ag: 8%; D2 ag-3: 15%

What do the screens show for `COc1ccccc1Cc1nc2ccccc2nc1SCC(=O)N(C)c1ccc(F)cc1`?
D2 PAM-1: -12; D2 ag-2: 1

What do the screens show for `CCO[C@@H]1OC(C(=O)O)=C[C@H](c2csc3ccccc23)[C@H]1CCCO`?
D2 antagonist: 32*; D2 PAM-1: -6; D2 ag-1: -3; D2 ag-2: 0; D2 PAM-2: -4; D3 arrestin ag: -3%; D2 ag-3: -3%

What do the screens show for `NS(=O)(=O)c1ccc2c(c1)C(=NO)c1cc(S(N)(=O)=O)ccc1-2`?
D2 antagonist: -7; D2 PAM-1: -6; D2 ag-1: 8; D2 ag-2: 1; D2 PAM-2: -3

What do the screens show for `Cc1nn(C)c(C)c1/C=C(/C(=O)C(C)C)n1cncn1`?
D2 antagonist: 10; D2 PAM-1: -6; D2 ag-1: -2; D2 ag-2: 4; D2 PAM-2: -12; D3 arrestin ag: -7%; D2 ag-3: -5%

Results for CNS(=O)(=O)c1cn(CC(=O)Nc2ccc(C(C)=O)cc2)cc1S(=O)(=O)NC ?
D2 PAM-1: -6; D2 ag-2: 1

What do the screens show for `CNc1nc2c3ccccc3n(C(C)=O)c2s1`?
D2 antagonist: 6; D2 PAM-1: -13; D2 ag-1: -1; D2 ag-2: 0; D2 PAM-2: -12

What do the screens show for `CCOc1ccc(C(=O)NC2CC3CCCC(C2)N3Cc2ccccc2)cc1` (configuration not stated)?
D2 ag-1: -5; D2 PAM-2: -16

How did O=c1nc2ccccc2c2n1CC(CN1CCN(c3ccccc3F)CC1)N2 (configuration not stated) do in these assays?
D2 antagonist: 16; D2 PAM-1: -14; D2 ag-1: 2; D2 ag-2: 29; D2 PAM-2: -21; D3 arrestin ag: -3%; D2 ag-3: 8%

Results for Cc1ccc2c(c1Br)/C(=N/N1C(=O)c3ccccc3C1=O)C(=O)N2 ?
D2 antagonist: 16; D2 PAM-1: 25; D2 ag-1: -18; D2 ag-2: 1; D2 PAM-2: -52

What do the screens show for `COc1ccc(C2c3c(-c4ccccc4)n[nH]c3C(=O)N2c2ccc(C(=O)O)cc2)cc1` (configuration not stated)?
D2 antagonist: 39*; D2 PAM-1: 5; D2 ag-1: -2; D2 ag-2: 0; D2 PAM-2: -8; D3 arrestin ag: -2%; D2 ag-3: -2%

How did COc1cc(NC(=O)c2ccccc2)c(OC)cc1NC(=O)CN1CCN(c2ccccn2)CC1 do in these assays?
D2 antagonist: -3; D2 PAM-1: -29; D2 ag-1: 7; D2 ag-2: 2; D2 PAM-2: inconclusive; D3 arrestin ag: inconclusive; D2 ag-3: inconclusive

How did CCCc1ccc(OCC(O)CN2CCN(c3ccccn3)CC2)cc1 (configuration not stated) do in these assays?
D2 antagonist: 74*; D2 PAM-1: -20; D2 ag-1: inconclusive; D2 ag-2: 78*; D2 PAM-2: -11; D3 arrestin ag: 1.3µM*; D2 ag-3: inconclusive

Results for O=C(c1ccco1)N1CCN(Cc2cccc(F)c2)CC1 ?
D2 antagonist: 84*; D2 PAM-1: -24; D2 ag-1: 60*; D2 ag-2: 88*; D2 PAM-2: 23; D3 arrestin ag: inconclusive; D2 ag-3: 20µM*

What do the screens show for `Cc1sc2nc(CSCC(=O)Nc3ccc(C(F)(F)F)cc3)[nH]c(=O)c2c1C`?
D2 antagonist: -17; D2 PAM-1: 3; D2 ag-1: 2; D2 ag-2: 1; D2 PAM-2: 0; D3 arrestin ag: -6%; D2 ag-3: -2%

Results for Nc1nonc1-n1nnc(C(=O)N/N=C/c2ccc(Br)cc2)c1-c1ccc2c(c1)OCO2 ?
D2 antagonist: 41*; D2 PAM-1: 18; D2 ag-1: -5; D2 ag-2: 12; D2 PAM-2: 3; D3 arrestin ag: 4%; D2 ag-3: 7%

Screening data (PubChem BioAssay)
